Some structures have more than one record in an assay (separate samples or runs), and their calls can disagree. Calls of active or inactive are those of the source. Rule for the calls: active = hit-call score of the fitted dose curve at least 0.9, where 1 is the maximum; inactive = score below 0.9.
Each compound was assayed against Hepatocyte nuclear factor 6 (Homo sapiens) (UniProt Q9UBC0) (assay: ATG_HNF6_CIS: Attagene CIS-FACTORIAL HepG2 Assay for human Hepatocyte Nuclear Factor 6 (HNF6) (AID 2282952)). Conditions: HepG2 Attagene cis-factorial HNF6 reporter transcription; actives raise or lower the signal.
Hepatocyte nuclear factor 6 (Homo sapiens), sequence (Q9UBC0 whole entry, looked up): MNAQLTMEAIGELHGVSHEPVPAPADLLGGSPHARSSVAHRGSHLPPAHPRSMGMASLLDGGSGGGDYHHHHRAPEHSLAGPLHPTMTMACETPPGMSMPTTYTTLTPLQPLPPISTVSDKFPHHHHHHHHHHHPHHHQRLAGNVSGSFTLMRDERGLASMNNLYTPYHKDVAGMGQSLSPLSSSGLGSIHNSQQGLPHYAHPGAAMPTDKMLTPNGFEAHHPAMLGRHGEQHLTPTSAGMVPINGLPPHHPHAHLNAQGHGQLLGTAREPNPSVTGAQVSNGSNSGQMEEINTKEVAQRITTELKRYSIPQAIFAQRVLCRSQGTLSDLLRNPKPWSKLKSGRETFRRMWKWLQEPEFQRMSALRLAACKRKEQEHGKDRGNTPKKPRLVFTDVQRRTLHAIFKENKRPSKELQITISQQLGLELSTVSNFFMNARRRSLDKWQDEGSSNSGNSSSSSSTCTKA
Procedure: ATG_CIS is a cell-based, multiplexed-readout assay that uses HepG2, a human liver cell line, with measurements taken at 24 hours after chemical dosing in a 24-well plate.ATG_HNF6_CIS is one of 52 assay component(s) measured or calculated from the ATG_CIS assay. It is designed to make measurements of mRNA induction, a form of inducible reporter, as detected with fluorescence intensity signals by Reverse transcription polymerase chain reaction (RT-PCR) and Capillary electrophoresis technology.Data from the assay component ATG_HNF6_CIS was analyzed into 1 assay endpoint. This assay endpoint, ATG_HNF6_CIS, was analyzed with bidirectional fitting relative to DMSO as the negative control and baseline of activity. Using a type of inducible reporter, measures of mRNA for gain or loss-of-signal activity can be used to understand the reporter gene at the transcription factor-level as they relate to the gene ONECUT1. Furthermore, this assay endpoint can be referred to as a primary readout, because this assay has produced multiple assay endpoints where this one serves a reporter gene function. To generalize the intended target to other relatable targets, this assay endpoint is annotated to the dna binding intended target family, where the subfamily is homeobox protein.
Human liver HepG2 cells are transiently transfected with multiple reporter transcription units (MRTUs) in 6-well plates using FuGene 6 reagent (Roche; 3 ml FuGene/1 mg DNA). The MRTU constructs are regulated by a cis-regulating element (promoter). […] A major difference between the CIS and TRANS system is that in CIS activities of endogenous TFs are measured, whereas the TRANS assay evaluates changes in activities of exogenous, chimeric NR-Gal4 proteins. […] At the end of 24 hour incubation, total RNA was isolated using TriZol reagent (Invitrogen). The isolated RNA is then reverse-transcribed using oligo(dT) primer and Mo-MLV reverse transcriptase (Invitrogen) with DNAse I (Ambion) treatment for 30 min. The one-tenth of the produced cDNA was amplified by PCR using Taq DNA polymerase (Invitrogen) and two reporter sequence-specific primers. The PCR products were fluorescently labeled by primer extension with 6-arboxyfluorescein (6-FAM) 5'-labeled reporter sequence-specific primer (2 min at 95 C, 20 s at 68 C and 10 min at 72 C) and these products were digested with 5U of HpaI (New England Biolabs) for 2h at 37 C. The fragments were purified using Qiaquick PCR columns (Qiagen), analyzed on an ABI 3130xL genetic analyzer (Applied Biosystems) with peak positions identified by using a set of X-rhodamine (ROX)-labeled MapMarker1000 molecular weight standards (BioVentures). The raw capillary electrophoresis data was processed using Attagraph software (Attagene).
CCOP(=S)(OCC)SCCS(=O)(=O)CC was tested, and the outcome was “inactive”.
For O=C(Cc1ccccc1)c1ccccc1, the outcome was “inactive”.
In the case of CCCCCCCCC(=O)NCc1ccc(O)c(OC)c1, the outcome was “inactive”.
For ClC1(Cl)C2(Cl)C3(Cl)C4(Cl)C(Cl)(Cl)C5(Cl)C3(Cl)C1(Cl)C5(Cl)C24Cl (stereo not given), the outcome was “inactive”.
O=C(O)C(F)(F)C(F)(F)C(F)(F)C(F)(F)C(F)(F)C(F)(F)C(F)(F)C(F)(F)C(F)(F)C(F)(F)F was tested, and the outcome was “inactive”.
For O=[N+]([O-])c1ccc2c3c(cccc13)CC2, the outcome was “inactive”.
With BrCCBr the outcome was “inactive”.
In the case of CCOP(OCC)OCC, the outcome was “inactive”.
For Cc1ccccc1C(=O)Nc1cccc(OC(C)C)c1, the outcome was “inactive”.
With ClC(Cl)=C(Cl)C(Cl)=C(Cl)Cl the outcome was “inactive”.
With CCCCCCCCSC(=O)Oc1cc(Cl)nnc1-c1ccccc1 the outcome was “inactive”.
With ClCCBr the outcome was “inactive”.
CCSC(C)CC1CC(=O)C(C(CC)=NOC/C=C/Cl)=C(O)C1 (stereo not given) was tested, and the outcome was “inactive”.
CC(C)CCCCCCOC(=O)c1ccccc1C(=O)OCCCCCCC(C)C was tested, and the outcome was “inactive”.
With C=C(C)C#N the outcome was “inactive”.
COc1cccc(C=O)c1 was tested, and the outcome was “inactive”.
With COc1ccccc1OC the outcome was “inactive”.
With O=C(OC1CCCCC1)c1ccccc1C(=O)OC1CCCCC1 the outcome was “inactive”.
With Cc1cc(=O)[nH]o1 the outcome was “inactive”.
In the case of CCCCP(CCCC)CCCC, the outcome was “inactive”.
For C[C@]12CC[C@H](O)CC1=CC[C@@H]1[C@@H]2CC[C@]2(C)C(=O)CC[C@@H]12, the outcome was “inactive”.
N#CCCO was tested, and the outcome was “inactive”.
C=CC#N was tested, and the outcome was “inactive”.
With CCCCCCCCCl the outcome was “inactive”.
For O=C1C2(Cl)C3(Cl)C4(Cl)C(Cl)(Cl)C5(Cl)C3(Cl)C1(Cl)C5(Cl)C24Cl (stereo not given), the AC50 was 11.1 µM (active) and the outcome was “inactive”.
For CC(=O)c1cc(C(C)(C)C)cc2c1CCC2(C)C, the outcome was “inactive”.
With CC1CN1P(=O)(N1CC1C)N1CC1C (stereo not given) the outcome was “inactive”.
CC(=O)OC(c1ccccc1)C(Cl)(Cl)Cl (stereo not given) was tested, and the outcome was “inactive”.
With COc1cc2c(cc1OC)[C@@]13CCN4CC5=CCO[C@H]6CC(=O)N2[C@H]1[C@H]6[C@H]5C[C@H]43 the outcome was “inactive”.
For Nc1ccc(Cl)cc1C(=O)c1ccccc1, the outcome was “inactive”.
For CC(=O)C(Cl)C(=O)N(C)C (stereo not given), the outcome was “inactive”.
With CC12CC1(C)C(=O)N(c1cc(Cl)cc(Cl)c1)C2=O (stereo not given) the outcome was “inactive”.
In the case of CCC(=O)C(CC(C)N(C)C)(c1ccccc1)c1ccccc1 (stereo not given), the outcome was “inactive”.
For C[C@@H](Oc1ccc(Cl)cc1Cl)C(=O)O, the outcome was “inactive”.
For CCOC(=O)Nc1cccc(OC(=O)Nc2ccccc2)c1, the outcome was “inactive”.
In the case of CC(C)(c1ccc(OCC2CO2)cc1)c1ccc(OCC2CO2)cc1 (stereo not given), the outcome was “inactive”.
With NC(=S)Nc1ccccc1 the outcome was “inactive”.
For [O-][Cl+2]([O-])O, the outcome was “inactive”.
With O=CC=O the outcome was “inactive”.

— PubChem BioAssay (EPA / NIEHS)
